Screening data: PubChem BioAssay, several laboratories
BH1578 lux ind = inducers of Vibrio cholerae quorum light production without autoinducers, primary screen, BH1578 luxS cqsA deficient, single point. activation, % at 18.7 µM. hit rate 0.16% among 350,000. V. cholerae BH1578 lux reporter, luminescence, 6 h; in the data active = activation mostly above about 9.7%, no sharp cut-off
Mtb FBA inh = Mtb FBA enzyme inhibitors, primary screen, biochemical, fluorescence, strain H37Rv. Fructose-bisphosphate aldolase (Mycobacterium tuberculosis (strain ATCC 25618 / H37Rv)), …. purified M. tuberculosis FBA, fluorescence read-out. inhibition, % at 1 µM. hit rate 2.3% among 360,000; in the data active = inhibition above about 27%;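 note: 0% = vehicle and 100% = reference inhibitor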
Target sequence (P9WQA3 whole entry, looked up): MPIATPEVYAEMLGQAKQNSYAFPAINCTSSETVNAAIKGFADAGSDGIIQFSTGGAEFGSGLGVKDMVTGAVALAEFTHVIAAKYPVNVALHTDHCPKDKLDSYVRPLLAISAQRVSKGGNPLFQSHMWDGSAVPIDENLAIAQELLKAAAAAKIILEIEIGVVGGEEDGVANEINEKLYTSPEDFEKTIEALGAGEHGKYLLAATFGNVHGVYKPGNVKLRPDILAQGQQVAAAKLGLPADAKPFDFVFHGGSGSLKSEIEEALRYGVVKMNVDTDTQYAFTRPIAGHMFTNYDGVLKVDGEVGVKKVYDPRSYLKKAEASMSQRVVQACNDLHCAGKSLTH
CCHFV vOTU inh = CCHFV vOTU protease inhibitors, primary screen, biochemical, Pep-AMC substrate, fluorescence. Crimean-Congo hemorrhagic fever virus L polyprotein viral ovarian tumor (vOTU) protease …. inhibition, % at 11.5 µM. hit rate 0.55% among 370,000; note: 0% = vehicle wells with enzyme and 100% = no enzyme wells
GDH-TPI counter = GDH-TPI coupling enzyme inhibitors, primary screen, artefact control for M. tuberculosis FBA inhibitor project, biochemical, absorbance, full deck. hit rate 1.2% among 360,000. inhibition, % at 4.8 µM. GDH-TPI coupled enzyme counterscreen, NADH absorbance;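 note: 0% = DMSO wells and 100% = wells lacking the enzyme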
* marks the source's active call; other numbers are inactive results; i = inactive; . = no result shown; + = active, no number. Rows were chosen to be rich in hits. Some 3.9% of all compounds tested hit in one or more screens of this group. Cut-off read from the data, not from the text of the source, unless noted: active = inhibition above about 30%; inactive = the rest.

SMILES	BH1578 lux ind	Mtb FBA inh	CCHFV vOTU inh	GDH-TPI counter
Cc1c(OC(C)C(=O)NCCCn2ccnc2)ccc2c3c(c(=O)oc12)CCC3 (centres undefined)	1	24	-10	2
COc1ccc(/C=C(/NC(=O)c2ccccc2)C(=O)NCc2ccncc2)cc1	-2	2	14	15
Cc1cccc(C(=O)NCC(=O)NCC(c2cccs2)N2CCOCC2)c1 (centres undefined)	-1	0	-3	-5
Cc1[nH]c2ccccc2c1C(=O)CN1CCN(C/C=C/c2ccccc2)CC1	i	-4	20	-3
CC1CCc2sc(-c3n[nH]c(=S)o3)cc2C1 (centres undefined)	0	+	-60	15
CC1(C)CC(=O)c2sc(NC(=O)C3COc4ccccc4O3)nc2C1 (centres undefined)	-1	2	10	34*
COc1cc(/C=N/N=C/c2cc(OC)c(O)c(OC)c2)cc(OC)c1O	0	-4	13	35*
CN(CC(=O)Nc1ccc(Br)cc1)Cc1ccccc1	0	1	2	2
Cc1c(O)c(=O)c2ccccc2n1C	0	150*	-241	25
CCOc1ccc(NC(=O)c2cccc3c2C(=O)N(CCOC)C3)cc1	0	0	-1	0
COc1ccccc1-c1coc2c(CN3CCC(C)CC3)c(O)ccc2c1=O	0	149*	-130	27
COc1ccc(CCC(=O)NCc2cccc(C(F)(F)F)c2)cc1	1	0	-1	0
COC(=O)c1cc2nc(-c3ccccc3)cc(C)n2n1	1	10	-10	-2
O=Cc1ccc(-c2cccs2)s1	i	+	-333	28
Cc1c(C(=O)Nc2ccccc2)c2ccc(C(F)(F)F)cc2n1O	i	4	-2	10
Cc1ccc(C(=O)Nc2sc3c(c2C(=O)O)CCCC3)o1	-2	14	11	36*
CCN(CC)c1ccc(C(=O)O)cc1	0	0	3	0
Cc1nc2c(Cl)cccc2c2c1CC(CBr)O2 (centres undefined)	0	1	-4	6
CC1=CC=CC2=NC(=O)CC(C)(C(=O)N(CC(=O)NC(C)C)C3CCCC3)N12 (centres undefined)	-1	128*	.	15
CN(C)/C(CN1CCN(C=O)CC1)=C1\N=C(c2ccccc2)OC1=O	0	2	6	36*
COC(=O)C1=C(C)N(Cc2ccccc2)C(=NCc2cccc(C(F)(F)F)c2)N[C@H]1c1cccc(C(F)(F)F)c1	-1	2	.	1
CCOC(=O)c1ccc(-c2ccc(/C=N/NC(=O)Cc3nnc(N)s3)o2)cc1	0	21	-18	40*
Cn1c(=O)c2cc(NC(=O)NCc3ccc(F)cc3)ccc2n1C	0	162*	-196	12
COc1ccc2oc(C(=O)OCC(=O)N(Cc3ccccc3)C(C)C)c(C)c2c1	0	17	11	5
COCCn1c(=N)c(C(=O)NCCc2ccccc2)cc2c(=O)n3cccc(C)c3nc21	i	117*	-100	-2
SMILES	BH1578 lux ind	Mtb FBA inh	CCHFV vOTU inh	GDH-TPI counter
CS(=O)(=O)Nc1ccccc1C(=O)NCc1ccccc1Cl	1	5	-4	0
N#Cc1nc(-c2ccc([N+](=O)[O-])cc2)oc1N1CCCCC1	i	-2	5	3
O=C(Nc1ccc(F)cc1)c1ccc2[nH]c(=O)c(=O)[nH]c2c1	0	2	18	9
Nc1ccc(-c2nc3cc(N)ccc3n2CCO)cc1	i	+	-150	14
CCCC(=Nc1ccccc1)C1=C(O)C(C(=O)OC)C(C)(C)CC1=O (centres undefined)	0	2	-12	-4
O=[N+]([O-])c1ccc(OCCCn2cncn2)cc1	i	0	-8	16
CC(C)OC(=O)C1C2C=CC3(CN(CC4CCCO4)C(=O)C13)O2 (centres undefined)	21*	8	-4	1
CCOC(=O)c1ccc2nc(NC(=O)c3ccco3)sc2c1	i	22	-3	36*
CCNC(=O)c1cc2c(=O)n3cccc(C)c3nc2n(CCc2ccccc2)c1=N	7	+	-147	9
Nc1cc(Cl)nc(N/N=C/c2ccc([N+](=O)[O-])cc2)n1	i	-4	15	33*
Cc1ccc(NC(=S)N/N=C/c2c(Cl)cccc2Cl)c(C)c1	0	-1	4	10
CO[C@@]12[C@H](COC(N)=O)C3=C(C(=O)C(C)=C(N)C3=O)N1C[C@@H]1N[C@@H]12	58*	-1	-5	18
Nc1nc2nccc(-c3ccco3)n2n1	0	+	-141	21
O=C(Cn1c2c(c(-c3ccccc3Cl)cc1=O)CCC2)NCCCN1CCOCC1	0	15	-7	31*
O=C(CCCCCCN1C(=O)c2ccccc2C1=O)NC1CCCCC1	-1	-4	7	8
CCOC(=O)C1=CN(Cc2cccc(F)c2)S(=O)(=O)NC1c1ccc(Br)cc1F (centres undefined)	-1	2	16	9
N#Cc1cccnc1N1CCN(C(=O)c2ccccc2)CC1	0	20	-8	12
CC(=O)Oc1ccc(-c2cccc(C(=O)O)c2)cc1	i	5	-10	14
Cc1cccc(C(=O)N=c2c(C#N)cc3c(=O)n4cccc(C)c4nc3n2Cc2ccco2)c1	-1	168*	-194	8
CCc1c(O)nc(SCC(=O)Nc2ccc(Br)cc2)n(-c2ccc(C)cc2)c1=O	1	-3	10	8
COc1ccc(CNC(=O)C[C@H]2C[C@H](C(=O)N(C(C)C)C(C)C)[C@@]3(C)c4[nH]c5cc(-c6ccco6)ccc5c4CCN3C2=O)cc1OC	-1	19	0	4
CC(=O)c1ccc(N2CCN(C(=O)C(=O)c3c(C)[nH]c4ccccc34)CC2)cc1	i	-4	9	34*
Cc1ccc(NC(=S)N/N=C/c2ccc(OCCC(C)C)cc2)c(C)c1	0	3	17	36*
Cc1cccc(S(=O)(=O)Nc2nc3ccccc3nc2NCC2CCCO2)c1 (centres undefined)	i	4	-10	33*
O=C(CN(C(=O)CCC(=O)Nc1nccs1)c1ccc2c(c1)OCO2)NCc1ccccc1	0	-3	3	-1
Cc1cc(OCC(=O)N2CCN(c3ccccc3)CC2)c2c(C)cc(=O)oc2c1	i	-1	9	12
COC(=O)COc1c(/C=C\c2nc(O)c([N+](=O)[O-])c(=O)[nH]2)cccc1OC	1	-3	-2	32*
Cc1cc(O)cc(O)c1/C=N/NC(=O)c1ccc2c(c1)OCCO2	-1	7	12	44*
COc1ccccc1NC(=O)CN(c1ccccc1)S(=O)(=O)c1ccccc1	0	8	8	15
